Source: PubChem BioAssay AID1347077 (National Center for Advancing Translational Sciences (NCATS), 2019)
Hit rate of the full screen: of about 44,000 compounds, fewer than 10 were called active. Calls follow the shape of the dose curve; as a rule, active = well fitted activation curve with a large enough effect; inconclusive = small, poorly fitted or top-dose-only effect, or another doubt; inactive = no such curve, though single readings can be large or run the other way. The list is a sample of the results.

Target: Beta-2 adrenergic receptor (Homo sapiens) (UniProt P07550)
Assay: qHTS assay of beta-arrestin-biased ligands of beta2-adrenergic receptor: NCGC Sytravon Library Screen;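 also: 0% = DMSO and full agonism = EC100 isoproterenol or metaproterenol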
Conditions: HTLA Tango cells, beta-arrestin recruitment, luciferase luminescence, 18 h; series mostly up to 46.1 µM; activation: at the top concentration
Description: The concept of biased agonism is an emerging concept of molecular pharmacology which proposes that seven transmembrane receptors (7TMRs) or G protein-coupled receptors (GPCRs), exist in multiple signaling conformations and complexes and that ligands (either agonists or antagonists) can induce signaling biased responses for distinct signal transduction cascades. […] Furthermore, accumulating evidence over the last decade has drawn attention to a novel function of beta-arrestins as signal transducers that scaffold various signaling molecules upon activation of 7TMRs. […] This beta-arrestin-biased signaling presumably leads to distinct physiological outcomes from those by G protein activation. Additionally, the active receptor conformations which prefer on this beta-arrestin signaling are likely different from those activating G protein signaling. […] The goal of this screening project will be to discover and optimize novel beta-arrestin-biased ligands for beta2-AR signaling. A luminescent cell-based assay for beta2-AR-mediated agonism, known as the Tango assay, has been validated in which ligand binding of a recombinant beta2-AR and subsequent recruitment of a recombinant beta-arrestin lead to the release of the transcriptional activator tTA, which upregulates transcription of a tTA-responsive luciferase gene. […] Compounds from the NCGC Sytravon Library collection were screened as a concentration-titration series that ranged from 46 microM to 0.6 nM. NIH Molecular Libraries Probe Production Network [MLPCN] NIH Chemical Genomics Center [NCGC] MLPCN Grant: Fast-track/HHSN271700800025C PI: Bryan Roth and Bob Lefkowitz
Tango cells were dispensed into white, solid, tissue-culture-treated 1536-well plates at 1500 cells/well in DMEM, containing 1% fetal bovine serum (FBS). Then, 23 nL of compounds or DMSO were delivered to each well using a pin tool. Plates were incubated at 37 degrees C, 5% CO2 for 18 hr. Then 2.5 uL luminescent substrate mix (in-house prepared: 150 mM Tris-Cl, pH 7.6, 3 mM MgCl2, 1% Triton X-100, 5 mM DTT, 0.5 mM CoA, 0.15 mM ATP, 0.44 mM D-luciferin, final concentrations) was added to each well. Plates were then incubated for 15 minutes at room temperature, and subsequently measured on a ViewLux plate reader for luminescent signal using a clear filter with a 10 second exposure and 2x binning. The %Activity was determined from the corrected luminescence values. […] Concentration-response curves were fitted to the signals arising from the resulting luminescence. The concentration-effect curves were then classified based on curve quality (r2), response magnitude and degree of measured activity, and compounds were subsequently categorized based on their curve class.

Chain of Beta-2 adrenergic receptor (Homo sapiens) (P07550 whole entry, looked up): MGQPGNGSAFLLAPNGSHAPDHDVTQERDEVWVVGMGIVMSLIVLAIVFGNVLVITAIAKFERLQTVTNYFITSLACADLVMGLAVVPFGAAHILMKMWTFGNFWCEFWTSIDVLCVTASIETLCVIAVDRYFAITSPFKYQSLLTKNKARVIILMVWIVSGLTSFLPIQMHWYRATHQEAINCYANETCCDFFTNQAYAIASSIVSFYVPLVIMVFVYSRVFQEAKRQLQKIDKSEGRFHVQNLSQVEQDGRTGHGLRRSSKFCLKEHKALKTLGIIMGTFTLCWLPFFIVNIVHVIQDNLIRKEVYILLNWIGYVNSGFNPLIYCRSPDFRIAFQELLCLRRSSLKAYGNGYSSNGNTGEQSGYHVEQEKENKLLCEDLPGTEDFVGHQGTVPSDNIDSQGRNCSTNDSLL

activation, inactive:
OCc1cnc(SCc2ccc(F)cc2)n1Cc1ccc(F)cc1 -1.11%, CCOc1cc2[nH]c(=O)n(Cc3ccc(C(=O)NCCN(CC)CC)cc3)c(=O)c2cc1OCC -2.85%, COc1ccc(Nc2ncc3c(n2)CCN(C(=O)OC(C)(C)C)C3)cc1 -1.93%, CCOC(=O)CNC(=O)c1cc2c(=O)n3cccc(C)c3nc2s1 0.42%, COC(=O)c1ccc(NC(=O)CCc2c(C)nn(-c3ccc(N4CCCC4)nn3)c2C)cc1 0.407%, CC(=O)N1CCCc2cc(S(=O)(=O)N3CCC(C(=O)NCc4ccc(C)cc4)CC3)ccc21 -0.216%, O=C1CC(c2ccc(F)cc2F)c2cc3c(cc2N1)OCO3 (stereo not drawn) 0.79%, COc1cccc(NC(=O)CSc2cc(=O)n(C)c3ccc(Cl)cc23)c1 0.89%, CC(=O)c1cccc(NC(=O)c2nc(-c3ccccc3)n(-c3cccc(C)c3)n2)c1 -1.39%, O=C(Nc1ccc2nc(SCC(=O)N3CCCc4ccccc43)sc2c1)c1ccc(Cl)cc1 -4.59%, COc1ccc(NC(=O)c2cc3cc(C)ccc3n2C)cc1 -4.51%, CCc1ccc(NC(=O)CN2CCSc3ccc(S(=O)(=O)N4CCCC4)cc32)cc1 2.13%, O=c1cc2nc(-c3ccccc3)nc(SCCOc3ccc(Cl)cc3)n2[nH]1 -1.33%, CCc1ccc(Sc2cc(C(=O)NCCCOC(C)C)c3ccccc3n2)cc1 5.47%, Cn1c(=O)c2c(nc(NCCc3ccccc3)n2Cc2ccccc2Br)n(C)c1=O 0.853%, O=C(CSc1ncc(S(=O)(=O)c2ccc(Br)cc2)c(=O)[nH]1)Nc1ccc2c(c1)OCCO2 -1.59%, CCN1CCN(c2cc(C)c3cc(NC(=O)c4cc(Cl)ccc4OC)ccc3n2)CC1 -0.147%, Cc1cccc(-n2c(=O)c3c(c4cc(C)ccc4n3C)n(CC(=O)Nc3ccccc3Cl)c2=O)c1 0.368%, CCc1ccccc1NC(=O)CSc1nc(C)c(C(=O)Nc2ccccc2)c(-c2ccc(Cl)cc2)c1C#N -0.211%, O=C(NCc1ccccc1Cl)C1=Cc2cc(Br)ccc2OC1 -0.0504%, COC(=O)C1=C(c2ccccc2)c2ccccc2S(=O)(=O)N1CC(=O)Nc1ccccc1C(F)(F)F -2.12%, Cc1ccc2cccc(NC(=O)c3cccc4ccccc34)c2n1 0.459%, CC(C)OCCCn1c(SCC(=O)c2ccccc2)nc2c(sc3ccccc32)c1=O -3.59%, CCC(C)Nc1oc(-c2ccc(COc3ccc(Cl)cc3)o2)nc1C#N (stereo not drawn) -4.1%, Cc1ccc(NC(=O)c2nc(S(=O)(=O)Cc3cccc(C)c3)ncc2Cl)cc1 -1.39%, COc1ccc(C2C(=O)N(C3CCCCCC3)CC(=O)N2CCc2ccc(Cl)cc2)cc1OC (stereo not drawn) -0.695%, CCOC(=O)c1cnc2c(C)cc(Cl)cc2c1NCCc1ccc(OC)c(OC)c1 -2.28%, Cc1cccc(CC(=O)Nc2cccc(-c3cn4cccnc4n3)c2)c1 0.528%, Cc1cc(C)cc(NC(c2nnc(-c3cccc(F)c3)o2)c2ccc(F)cc2Cl)c1 (stereo not drawn) -2.14%, Cn1nnnc1SCCCNCc1cccc(OCc2ccc(Cl)cc2)c1 -4.7%, COCCn1c(CCC(=O)Nc2cc(C)ccc2C)nc2cccnc21 -2.56%, O=C(CSc1oc(-c2ccccc2)nc1S(=O)(=O)c1ccc(Br)cc1)NC1CCCCC1 0.602%, COc1ccccc1CNC(=O)CCCCn1c(=O)c2ccccc2n(CC(=O)Nc2cc(Cl)ccc2C)c1=O -1.9%, COc1cccc(CNC(=O)Cc2csc3nc(-c4ccccc4)cn23)c1 -0.157%, Cn1c(COc2ccccc2C(C)(C)C)nc2ccccc21 0.351%, Cc1ccc(CNC(=O)CSc2c(C)cnc3c2c(=O)n(C)c(=O)n3C)cc1 -3.91%, Cc1ccc(CN2CCC(CNC(=O)c3cnn(-c4ccc(C)cc4)c3C3CCN(C(=O)OC(C)(C)C)CC3)CC2)cc1 -0.676%, CSc1nc(=O)c2c(n1C)NC(=O)CC2c1ccccc1OC(C)C (stereo not drawn) -3.09%, COc1ccc(-c2c(C)c3ccc(O)c(CN4CCCC4)c3oc2=O)cc1OC 4.22%, COc1ccccc1NC(=O)c1oc2ccccc2c1NC(=O)COc1ccccc1OC 1.24%, CC(=O)N1CCc2cc(S(=O)(=O)NC(Cc3ccccc3)C(=O)NCc3ccc(C)cc3)ccc21 (stereo not drawn) 0.236%, O=C1Cc2cc(S(=O)(=O)Nc3ccc(OC(F)(F)F)cc3)cc3c2N1CCC3 -0.19%, CC1CCCN(c2nc3c(S(=O)(=O)c4ccc(C(C)C)cc4)nnn3c3ccsc23)C1 (stereo not drawn) 0.103%, Cc1ccc(CSc2nc3ccsc3c(=O)n2CCC(C)C)cc1 -2.67%, CCOc1ccccc1CNC(=O)C1CCCN(S(=O)(=O)c2ccc3c(ccn3C)c2)C1 (stereo not drawn) 1.37%, Cc1ccc2c(=O)cc(C(=O)Nc3sc4c(c3C(=O)NCc3cccnc3)CCCC4)oc2c1 -0.248%, COc1ccc(C(=O)Nc2ccc3nc(N4CCCCC4)cc(C)c3c2)cc1OC 0.327%, COC(=O)CC1Oc2ccccc2-n2cc(-c3ccccc3)nc21 (stereo not drawn) 0.516%, CCOC(=O)c1cc(-c2ccc(OC)c(S(=O)(=O)Nc3ccc(OC)cc3OC)c2)on1 1.94%, Cc1cccc(NC(=O)c2ccc3nc(C(C)C)oc3c2)c1C 0.235%, COc1ccc(Cl)cc1-n1c(CCC(=O)O)ccc1-c1ccc(C)cc1 0.64%, O=C(Nc1ccccc1F)C(c1ccccc1)N1Cc2ccccc2C1=O (stereo not drawn) -0.457%, Cc1ccc(-c2cc(N)n(Cc3cccc(Cl)c3)n2)cc1 0.672%, Cc1nc(SCC(=O)N2CCN(c3ccccc3)CC2)[nH]c(=O)c1C 0.294%, Cc1ccc(C)c(N2CCN(C(=O)C3CCC(CNS(=O)(=O)c4cccs4)CC3)CC2)c1 (stereo not drawn) -1.22%, CCOc1ccc(CNCCSc2nnnn2C)cc1 0.552%, NS(=O)(=O)c1ccc(NC(=O)C(=O)Nc2ccc3nc4n(c(=O)c3c2)CCCCC4)cc1 -2.66%, CCc1ccc(-n2nnc(-c3nc(-c4ccccc4)no3)c2C)cc1 -0.41%, COc1cccc(CNc2nccn(-c3ccc(OC)c(OC)c3)c2=O)c1 0.0673%, COc1ccc(NC(=O)CSc2nc3ccccc3[nH]2)cc1 -2.24%, CC(C)c1ccc(NC(=O)C2CCN(c3nc(-c4ccc(C(C)C)cc4)no3)CC2)cc1 -0.161%, CCOc1cccc2cc(-c3cn4c(n3)sc3cc(C)ccc34)c(=O)oc12 -2.89%, CCc1cc2c(cc3c(=O)n(CC(=O)NCc4cccc(Cl)c4)nc(CC)n32)s1 0.858%
